Screening results as filed in PubChem BioAssay.
Sfp inh: qHTS Assay for Inhibitors of Bacillus subtilis Sfp phosphopantetheinyl transferase (PPTase) | 4'-phosphopantetheinyl transferase ffp (Bacillus subtilis), Q9F4F7 | Biochemical Sfp PPTase activity, qHTS | Potency, µM, for the others: largest response in the series, negative = inhibition, actives largely listed as inhibitors | 310,000 compounds, 3.5% hits;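 further: the enzyme is Sfp with the accession as filed and its product quenches rhodamine fluorescence; potency means the concentration at half of the fitted maximal effect; 0% = enzyme reaction without inhibitor and -100% = no enzyme wells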
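Reaction rates are the 30-min fluorescence difference (ex 525, em 598 nm) in wells containing 15 nM Sfp, 5 uM rhodamine-CoA and 12.5 uM BHQ-2-YbbR at pH 7.6 with 10 mM MgCl2.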
VDR inh: Inhibitors of the vitamin D receptor (VDR): qHTS | Potency, µM, inactives show max response, negative = inhibition, usual class: inhibitors | 400,000 compounds, 0.93% hits | AID 504847, 2011 | VDR-SRC2-3 peptide fluorescence polarization, 2 h | Vitamin D3 receptor (Homo sapiens), P11473; further: potency means the concentration at half of the fitted maximal effect
Target sequence (P11473 whole entry, looked up): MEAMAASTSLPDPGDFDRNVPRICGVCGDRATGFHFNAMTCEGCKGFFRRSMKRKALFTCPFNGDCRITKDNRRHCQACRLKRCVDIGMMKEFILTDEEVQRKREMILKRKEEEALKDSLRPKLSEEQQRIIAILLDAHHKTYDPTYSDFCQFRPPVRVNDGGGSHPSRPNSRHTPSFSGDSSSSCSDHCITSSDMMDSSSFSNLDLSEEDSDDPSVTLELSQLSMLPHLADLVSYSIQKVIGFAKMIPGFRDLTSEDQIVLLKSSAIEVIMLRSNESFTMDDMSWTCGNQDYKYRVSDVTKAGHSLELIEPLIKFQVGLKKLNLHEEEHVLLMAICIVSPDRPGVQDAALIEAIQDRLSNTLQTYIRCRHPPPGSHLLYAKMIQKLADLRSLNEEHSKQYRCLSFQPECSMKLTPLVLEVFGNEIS
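Fluorescence polarization assay measuring small-molecule disruption of VDR binding to the coregulator peptide SRC2-3. Compounds were pin-transferred (23 nl) into the reagent mix and incubated 2 h at room temperature before reading.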
PLK1 PBD inh: qHTS for Inhibitors of PLK1-PDB (polo-like kinase 1 - polo-box domain): Primary Screen; Serine/threonine-protein kinase PLK1 (Homo sapiens), P53350; Plk1 PBD binding of FITC phosphopeptide, fluorescence polarization; Potency, µM, inactives show max response, negative = inhibition, actives largely listed as inhibitors; 360,000 compounds, 2.8% hits; further: potency means the concentration at half of the fitted maximal effect; series mostly up to about 57 µM; nearly all actives have a fitted effect of over 65% in size
CCT chaperon mod: High-Throughput Screening for Modulators of Cytosolic Chaperonin Activity. purified chaperonin ATPase assay, HTRF ADP detection, 30 min. activity change, % (concentration not given with the values), hits read low. AID 651819, 2012. 360,000 compounds, 0.3% hits; in the data active means activity change below about -30%
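We incubate TRiC, 40 or 20 nM final, with library compounds at 76 uM and 10 uM ATP for 30 min at 37 °C. ADP formed is detected with Transcreener HTRF reagents after 30 min at room temperature.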
G9a block: qHTS Assay for Inhibitors of Histone Lysine Methyltransferase G9a. Histone-lysine N-methyltransferase EHMT2 (Homo sapiens), Q96KQ7. G9a H3K9 monomethylation, AlphaScreen, 2 h. Potency, µM (top dose mostly 102 µM), for inactives: at the top dose activity, negative = inhibition, most hits filed as inhibitors. 350,000 compounds, 8.8% hits; further: potency means the concentration at half of the fitted maximal effect; nearly all actives have a fitted effect of over 75% in size
Target sequence (Q96KQ7 913-1193 limits assumed): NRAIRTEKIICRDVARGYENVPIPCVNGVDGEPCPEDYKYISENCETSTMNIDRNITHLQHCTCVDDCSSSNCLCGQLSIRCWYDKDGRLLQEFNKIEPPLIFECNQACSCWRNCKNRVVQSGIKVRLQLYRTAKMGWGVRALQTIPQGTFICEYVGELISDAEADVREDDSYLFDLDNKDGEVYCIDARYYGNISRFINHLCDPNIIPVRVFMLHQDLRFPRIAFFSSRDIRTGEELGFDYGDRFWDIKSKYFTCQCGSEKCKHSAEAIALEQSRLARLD
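Using a bead-based AlphaScreen, monomethylated H3K9 product from 2 h room-temperature reactions (G9a 20 nM, peptide 500 nM, SAM 20 uM) was detected with 0.5 ug/mL rabbit anti-H3K9me1 antibody.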
Mm-Cpn inhibitor: Inhibitors of TCP-1 ring complex (TRiC) of Methanococcus maripaludis (MmCpn): qHTS | Chaperonin Mm-Cpn (Methanococcus maripaludis) | purified Mm-Cpn ATPase, ADP Transcreener TR-FRET | Potency, µM (series often up to 76.9 µM), for inactives: top-dose activity, negative = inhibition, actives largely listed as inhibitors | 330,000 compounds, 0.031% hits | AID 504842, 2011; further: potency means the concentration at half of the fitted maximal effect; nearly all actives have a fitted effect of over 80% in size
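Measured: ADP formation by purified Mm-CPN. Conditions: 25 nM protein, 10 uM ATP, Tris pH 7.4 with Mg2+, K+ and DTT, 37°C for 30 min. Detection: Transcreener HTRF after 30 min at room temperature.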
An asterisk follows results filed as active; ? = inconclusive; . = not tested or not shown; [ ] = dose if it differs, or a comment. In the library only some 10% were active in any assay of this set; here they are far more common. Unless noted, the call rests on the fitted dose curve; in most records, active means well fitted curve in the direction sought with a large enough effect; inconclusive means small, poorly fitted or top-dose-only effect, or another doubt; inactive means no such curve, though single readings can be large; an effect the other way counts as inactive or inconclusive. Unless noted, on the % scale 0 is the no-effect control and ±100 the full control effect.

SMILES	Sfp inh	VDR inh	PLK1 PBD inh	CCT chaperon mod	G9a block	Mm-Cpn inhibitor
COc1ccc(C(=O)NNc2ncnc3c2cnn3-c2ccc(C)c(Cl)c2)cc1	.	5%	.	.	14%[59 µM]	.
Cc1cc(C)nc(SCC(=O)c2ccc(O)cc2O)n1	45µM*	-1%	-2%	-1	40µM*	0%
CCN(CC)c1cc2nonc2c2nonc12	-4%	10%	-4%	-3	9%[59 µM]	-2%
COc1ccc(S(=O)(=O)n2nc(-c3ccco3)nc2NCc2ccc(N(C)C)cc2)cc1	.	-3%	.	.	11µM*	.
CCC(Cc1ccccc1)NC(=O)/C=C/c1ccco1 (stereo not drawn)	56µM*	11%	-29%	3	18%[0.501 µM]	-3%
O=C(NCc1ccco1)[C@@H]1CSC2c3ccccc3C(=O)N21 (stereo partly drawn)	35µM*	13%	-27%	-3	-6%[12.7 µM]	2%
Cc1ccc(NC(=O)CCC(=O)NNC(=O)c2ccccc2[N+](=O)[O-])c(C)c1	11%	5%	-9%	-1	50µM*	-1%
CC1CCC(C(C)C)C(=O)/C1=C/c1ccc(N)cc1 (stereo not drawn)	-3%	?	24µM*	-2	?	-1%
COc1ccccc1N1CCN(C(C)C(=O)N2CC(C)OC(C)C2)CC1 (stereo not drawn)	-75%	2%	-10%	0	28µM*	-7%
CC1(C)CC(=O)C2=C(C1)N(Cc1ccco1)C(=O)C2(NC(=O)c1cccnc1)C(F)(F)F (stereo not drawn)	22µM*	3%	-10%	-4	?	-1%
COC(=O)c1ccccc1NC(=O)CSc1n[nH]c(-c2cccnc2)n1	19%	-16%	21µM*	0	11%	1%
CCC(CC)C(=O)Oc1c(Sc2ccccc2[N+](=O)[O-])c(C)nn1C(C)(C)C	-16%	9%	-4%	3	32µM*	1%
CCc1c(C)sc(NC(=O)C2CC2c2ccccc2)c1C(N)=O (stereo not drawn)	-4%	-8%	-17%	-3	14µM*	0%
CCOC(=O)c1cc2c(C(F)(F)F)cc(-c3cccnc3)nc2o1	9%	4%	-11%	-32*	-7%	0%
CCOC(=O)c1nnn(C(CC)C(=O)Nc2ccc(F)cc2)c1C(=O)OCC (stereo not drawn)	.	-28%	.	.	-3%[59 µM]	.
NC(=O)Oc1ccc(Cc2ccccc2)cc1	13%	1%	.	.	2%[12.7 µM]	.
CCN(CC)S(=O)(=O)c1cc(NC(=O)CN2C(=O)NC3(CCCc4ccccc43)C2=O)ccc1C (stereo not drawn)	?	-13%	-20%	0	50µM*	3%
CC1=NN(C(=S)Nc2ccccc2)C(c2ccccc2)C1 (stereo not drawn)	-16%	-4%	-2%	-1	0%[59 µM]	1%
O=C(NCCN1CCOCC1)C1CCN(S(=O)(=O)N2CCCCC2)CC1	17%	-11%	1%	-2	-20%	2%
COc1ccc(CN2CCSCC2)cc1C	-18%	-2%	-7%	-1	10µM*	-1%
O=C1CCCN1c1ccc(C(=O)N(Cc2nnc(-c3ccccc3Cl)o2)C2CC2)cc1	.	-8%	-8%	1	13µM*	1%
CSc1ccc(CN2CCC(C(=O)NCc3ccc(C)cc3)CC2)cc1	56µM*	11%	-19%	1	7.9µM*	0%
COc1ccc(/C=C/c2c(-c3ccc(OC)cc3)sc3ccc(N4CCOCC4)cc23)cc1	6%	-2%	-1%	-1	-20%	-4%
Nc1ccc(N2CCN(C(=O)c3ccco3)CC2)cc1	-19%	-6%	-3%	1	20µM*	0%
Cc1ccc(CNc2ccc3c(c2)OCO3)c(C)c1	?	.	.	.	13µM*	.
SMILES	Sfp inh	VDR inh	PLK1 PBD inh	CCT chaperon mod	G9a block	Mm-Cpn inhibitor
O=C(Nc1ccccc1)c1nc[nH]c1C(=O)NCCNC(=O)c1[nH]cnc1C(=O)Nc1ccccc1	.	3%	2%	-4	.	0%
Cc1ccc(S(=O)(=O)Nc2cccc(Oc3cnccn3)c2)cc1	2%	-24%	27µM*	1	45%[12.7 µM]	-1%
COc1cc2c(cc1OC)C(c1cccs1)N(C(=O)c1cccc(S(=O)(=O)N(C)C)c1)CC2 (stereo not drawn)	-1%	16%	-9%	-10	50µM*	1%
Nc1cccc(-c2cn3ccsc3n2)c1	.	7%	.	.	6%[59 µM]	.
COCC(C)OC(=O)C(C#N)c1nc2ccccc2nc1N1CCN(Cc2ccccc2)CC1 (stereo not drawn)	-19%	-18%	0%	0	45µM*	-2%
CC1CCN(C(=O)COc2coc(CN3CCc4ccccc43)cc2=O)CC1	.	-22%	-8%	-1	?	-1%
Cc1ccc(C)c(NC(=O)c2nc(S(C)(=O)=O)ncc2N(Cc2ccc(C(C)(C)C)cc2)Cc2ccco2)c1	.	0%	.	.	?	.
COc1cc(C(=O)N(CCc2ccccc2)C2=CC3CCC(C2)N3C)cc(OC)c1OC (stereo not drawn)	13%	7%	-22%	-1	?	2%
CC(c1ccc(F)cc1)n1cc(C(=O)NCc2ccccn2)nn1 (stereo not drawn)	-2%	-24%	-9%	0	8%	-7%
COc1c2c(cc3c1C(NC(N)=O)[N+](C)(C)CC3)OCO2 (stereo not drawn)	4%	0%	.	.	.	.
Cc1nn(-c2ccccc2)c(-n2cccc2)c1C(=O)N1CCN(c2ccccc2)CC1	.	22%	.	.	3%[59 µM]	.
COc1cc(C[C@@H](C)[C@@H](C)Cc2ccc(O)c(OC)c2)ccc1O	.	8%	-3%	1	.	2%
CCOC(=S)N/C(=N\S(=O)(=O)c1ccc(C)cc1)c1ccccc1	22µM*	-13%	24µM*	-2	7.9µM*	1%
CC(=O)Nc1ccc(-c2csc(NC(=O)CC(NC(C)=O)c3ccccc3)n2)cc1 (stereo not drawn)	?	11%	-8%	1	45µM*	1%
CCOc1ccccc1NC(=O)Cn1c(=O)n(Cc2ccccc2)c(=O)c2cccnc21	.	0%	.	.	-18%[59 µM]	.
Cc1ccc(O)c(NC(=O)COCc2cc(-c3ccco3)on2)c1	.	4%	.	.	-32%[59 µM]	.
Cn1ccnc1SCC(=O)c1cc2ccccc2o1	-21%	-27%	?	-1	40µM*	-3%
COc1ccc(CN2CCN(Cc3c[nH]c4ccccc34)CC2)c(OC)c1	.	.	-15%	1	.	.
COc1ccc(N2CCN(CC(=O)c3ccc(O)cc3O)CC2)cc1	7%	-14%	?	1	71µM*	0%
COc1ccc(NS(=O)(=O)c2ccc(NC(=O)c3ccc(Br)cc3)cc2)nn1	14%	6%	-5%	-2	1%	-2%
Cc1cc(C=C2C(=O)c3ccccc3C2=O)c(C)n1-c1ccc(C(=O)O)cc1	?	-27%	-28%	-1	35µM*	3%
CCc1nn(CC(=O)N2CCN(C)CC2)c(=O)c2cccn12	3%	0%	-9%	-3	18%	1%
